Data taken from ChEMBL document CHEMBL3988442, “University of Dundee, Small-Polar-MMV Screening Library” (2021).
For some assays here: Results with a measured potency or affinity are listed apart.

How the values were obtained:
Set-up in all cases: scale not given: direction of the effect not stated beside the values
[1] = target: Protein translocase subunit SecA (Escherichia coli (strain K12)) (UniProt P10408); assay: Assay to Identify E. coli SecA ATPase Inhibitors; format: functional; conditions: 30 µM
Protein translocase subunit SecA (Escherichia coli (strain K12)), sequence (P10408 whole entry): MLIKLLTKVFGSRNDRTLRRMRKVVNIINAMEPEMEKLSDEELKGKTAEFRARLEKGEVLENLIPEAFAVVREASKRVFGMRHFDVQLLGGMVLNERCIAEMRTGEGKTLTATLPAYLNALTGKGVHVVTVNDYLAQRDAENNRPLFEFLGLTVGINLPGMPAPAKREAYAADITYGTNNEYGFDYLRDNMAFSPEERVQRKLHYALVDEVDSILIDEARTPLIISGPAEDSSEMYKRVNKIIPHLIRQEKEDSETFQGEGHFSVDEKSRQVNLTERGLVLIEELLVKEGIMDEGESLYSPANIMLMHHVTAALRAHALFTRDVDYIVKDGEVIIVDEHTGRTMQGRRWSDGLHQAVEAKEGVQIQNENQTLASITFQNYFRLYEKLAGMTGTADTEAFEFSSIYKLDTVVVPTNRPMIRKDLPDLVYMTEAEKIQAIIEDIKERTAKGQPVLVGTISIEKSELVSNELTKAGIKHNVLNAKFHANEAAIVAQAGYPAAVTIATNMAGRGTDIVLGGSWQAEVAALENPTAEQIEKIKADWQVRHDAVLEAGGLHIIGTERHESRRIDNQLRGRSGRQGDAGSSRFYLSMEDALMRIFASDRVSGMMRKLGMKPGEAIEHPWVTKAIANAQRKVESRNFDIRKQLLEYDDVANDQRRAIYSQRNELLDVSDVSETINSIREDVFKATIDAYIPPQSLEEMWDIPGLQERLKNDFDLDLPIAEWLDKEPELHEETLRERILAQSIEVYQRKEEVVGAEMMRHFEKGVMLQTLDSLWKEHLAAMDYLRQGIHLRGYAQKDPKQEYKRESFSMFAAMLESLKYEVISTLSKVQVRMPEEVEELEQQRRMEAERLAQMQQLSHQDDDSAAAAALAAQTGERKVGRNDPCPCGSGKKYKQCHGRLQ

[2] = target: T1, Ubiquitin-activating enzyme e1, putative (Leishmania donovani (strain BPK282A1)) (UniProt E9BSI1); assay: Leishmania donovani Ubiquitin Activating Enzyme (LdE1); format: functional; conditions: 30 µM
T1 sequence (whole entry): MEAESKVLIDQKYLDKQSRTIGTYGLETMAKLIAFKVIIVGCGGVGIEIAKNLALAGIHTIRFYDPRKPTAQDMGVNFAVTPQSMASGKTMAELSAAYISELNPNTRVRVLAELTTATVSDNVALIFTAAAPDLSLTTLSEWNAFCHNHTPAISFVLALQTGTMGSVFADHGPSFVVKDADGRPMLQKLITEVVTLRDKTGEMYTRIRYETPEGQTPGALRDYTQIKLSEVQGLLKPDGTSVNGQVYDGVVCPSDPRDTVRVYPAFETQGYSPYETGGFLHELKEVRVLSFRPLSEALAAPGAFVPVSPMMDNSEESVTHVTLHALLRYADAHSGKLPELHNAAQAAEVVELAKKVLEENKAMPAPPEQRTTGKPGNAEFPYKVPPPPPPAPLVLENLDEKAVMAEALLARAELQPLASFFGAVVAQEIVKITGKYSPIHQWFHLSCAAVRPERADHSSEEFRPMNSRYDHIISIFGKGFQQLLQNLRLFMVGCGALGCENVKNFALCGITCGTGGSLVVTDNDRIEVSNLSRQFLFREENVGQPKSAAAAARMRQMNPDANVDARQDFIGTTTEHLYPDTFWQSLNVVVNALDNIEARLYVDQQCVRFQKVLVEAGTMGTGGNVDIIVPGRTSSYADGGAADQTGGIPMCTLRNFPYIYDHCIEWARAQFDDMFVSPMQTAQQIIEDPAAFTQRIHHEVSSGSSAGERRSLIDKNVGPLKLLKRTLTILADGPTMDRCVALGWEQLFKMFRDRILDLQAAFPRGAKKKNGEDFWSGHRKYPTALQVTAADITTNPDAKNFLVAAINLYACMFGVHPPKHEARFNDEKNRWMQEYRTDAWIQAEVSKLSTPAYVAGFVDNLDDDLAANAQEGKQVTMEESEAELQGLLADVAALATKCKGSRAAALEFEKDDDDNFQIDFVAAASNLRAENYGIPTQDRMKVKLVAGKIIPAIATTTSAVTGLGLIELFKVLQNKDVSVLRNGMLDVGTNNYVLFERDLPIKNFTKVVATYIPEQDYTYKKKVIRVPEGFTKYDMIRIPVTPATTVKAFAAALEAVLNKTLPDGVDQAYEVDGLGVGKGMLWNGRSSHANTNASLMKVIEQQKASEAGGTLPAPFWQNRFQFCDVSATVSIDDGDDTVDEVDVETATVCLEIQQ

[3] = target: AMP-activated protein kinase, AMPK (Homo sapiens) (UniProt P54646+O43741+P54619+Q9UGJ0+Q9Y478+Q13131+Q9UGI9); assay: AMP-dependent Kinase enzyme assay. An in vitro enzyme assay that detects ADP turnover that is directly proportional to AMPK activity. This uses naive AMPK that is activated during the assay with MK-8722; format: functional; conditions: 30 µM
[4] = target: Sialic acid-binding Ig-like lectin 9 (Homo sapiens) (UniProt Q9Y336); assay: Hs-Siglec9 ALPHAscreen SOP 20170721; conditions: 10 µM
Sialic acid-binding Ig-like lectin 9 (Homo sapiens), sequence (Q9Y336 whole entry): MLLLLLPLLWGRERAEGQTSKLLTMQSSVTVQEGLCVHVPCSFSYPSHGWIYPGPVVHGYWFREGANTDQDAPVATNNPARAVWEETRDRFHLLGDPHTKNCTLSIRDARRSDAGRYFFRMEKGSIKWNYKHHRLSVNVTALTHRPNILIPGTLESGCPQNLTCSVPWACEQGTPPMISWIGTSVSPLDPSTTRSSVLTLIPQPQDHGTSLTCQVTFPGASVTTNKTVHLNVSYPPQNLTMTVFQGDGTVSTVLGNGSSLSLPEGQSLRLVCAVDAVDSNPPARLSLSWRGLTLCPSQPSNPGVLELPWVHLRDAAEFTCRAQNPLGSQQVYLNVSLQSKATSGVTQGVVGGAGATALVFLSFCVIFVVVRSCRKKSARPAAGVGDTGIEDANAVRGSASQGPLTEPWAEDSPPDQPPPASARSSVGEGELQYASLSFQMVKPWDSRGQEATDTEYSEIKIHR

[5] = tested on: Trypanosoma cruzi; assay: Trypanosoma cruzi phosphomannomutase and mannose-1-phosphate guanylyltransferase assay; format: functional; conditions: 10 µM
[6] = target: T2, Arginase-2, mitochondrial (Homo sapiens) (UniProt P78540); assay: in vitro enzyme assay to detect the production of urea directly proportional to the activity of Arginase II; format: functional; conditions: 33.3 µM; note: in the data most compounds retested in dose-response had high values
T2 sequence (whole entry): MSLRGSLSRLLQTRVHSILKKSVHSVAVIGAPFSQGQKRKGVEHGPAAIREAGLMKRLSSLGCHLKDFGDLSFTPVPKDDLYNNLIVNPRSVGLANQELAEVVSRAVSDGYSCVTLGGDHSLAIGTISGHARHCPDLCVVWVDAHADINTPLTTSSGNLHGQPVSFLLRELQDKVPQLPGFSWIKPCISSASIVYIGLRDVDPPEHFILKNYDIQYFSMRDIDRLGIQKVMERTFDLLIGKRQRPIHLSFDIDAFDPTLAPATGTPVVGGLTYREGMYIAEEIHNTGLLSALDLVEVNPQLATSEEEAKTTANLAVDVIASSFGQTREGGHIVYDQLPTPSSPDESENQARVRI

[7] = target: T3, Proteasome subunit beta (Trypanosoma cruzi) (UniProt O96673); assay: Trypanosoma cruzi proteasome chymotrypsin-like activity (TcProtChymo) assay.; note: in the data most compounds retested in dose-response had high values; format: functional; conditions: 9.37 µM
T3 sequence (whole entry): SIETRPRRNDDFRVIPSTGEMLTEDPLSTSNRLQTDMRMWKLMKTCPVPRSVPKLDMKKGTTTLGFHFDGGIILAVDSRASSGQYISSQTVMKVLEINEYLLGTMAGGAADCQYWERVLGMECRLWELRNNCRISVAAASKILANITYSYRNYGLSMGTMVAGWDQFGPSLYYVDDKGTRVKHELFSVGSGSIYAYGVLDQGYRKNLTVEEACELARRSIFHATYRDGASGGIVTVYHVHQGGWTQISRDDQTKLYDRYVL

[8] = species on record: Homo sapiens; assay: To identify inhibition of the IFN signalling (Jak-Stat) pathway via expression of an eGFP reporter gene under the control of an IFN-stimulated response element (ISRE) containing MxA promoter.; format: functional; conditions: 30 µM
[9] = target: T4, Tyrosyl-tRNA synthetase, putative (Trypanosoma cruzi (strain CL Brener)) (UniProt Q4DSP6); assay: Trypanosoma cruzi tyrosyl tRNA synthetase (TcYRS) _High Tyrosine SOP; format: functional; conditions: 30 µM; note: in the data most compounds retested in dose-response had high values
T4 sequence (whole entry): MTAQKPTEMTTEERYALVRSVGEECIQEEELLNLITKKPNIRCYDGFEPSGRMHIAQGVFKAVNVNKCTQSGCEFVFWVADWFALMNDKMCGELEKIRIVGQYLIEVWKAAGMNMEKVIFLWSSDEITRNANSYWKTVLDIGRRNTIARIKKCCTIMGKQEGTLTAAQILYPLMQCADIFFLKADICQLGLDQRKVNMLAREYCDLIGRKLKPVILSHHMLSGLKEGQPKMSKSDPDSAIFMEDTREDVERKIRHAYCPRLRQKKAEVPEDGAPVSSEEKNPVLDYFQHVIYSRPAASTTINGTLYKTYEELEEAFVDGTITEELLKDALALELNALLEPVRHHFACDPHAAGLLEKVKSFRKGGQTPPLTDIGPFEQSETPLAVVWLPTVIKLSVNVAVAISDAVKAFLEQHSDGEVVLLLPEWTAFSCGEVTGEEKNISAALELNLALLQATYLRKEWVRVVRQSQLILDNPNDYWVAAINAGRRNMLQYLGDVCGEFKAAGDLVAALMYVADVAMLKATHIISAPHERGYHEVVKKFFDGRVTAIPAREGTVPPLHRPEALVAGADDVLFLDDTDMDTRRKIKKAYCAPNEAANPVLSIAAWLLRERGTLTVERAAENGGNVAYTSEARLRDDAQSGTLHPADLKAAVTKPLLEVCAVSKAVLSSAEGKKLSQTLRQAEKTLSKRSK

[10] = target: T4, Tyrosyl-tRNA synthetase, putative (Trypanosoma cruzi (strain CL Brener)); assay: Trypanosoma cruzi tyrosyl tRNA synthetase (TcYRS) SOP; format: functional; conditions: 30 µM
[11] = target: Chromo domain-containing protein 1 (Saccharomyces cerevisiae (strain ATCC 204508 / S288c) (Baker's yeast)) (UniProt P32657); assay: ScCHD-1 Enzyme Inhibition Assay; format: functional; conditions: 30 µM; note: in the data most compounds retested in dose-response had high values
Chromo domain-containing protein 1 (Saccharomyces cerevisiae (strain ATCC 204508 / S288c) (Baker's yeast)), sequence (P32657 whole entry, the tested form may be a part): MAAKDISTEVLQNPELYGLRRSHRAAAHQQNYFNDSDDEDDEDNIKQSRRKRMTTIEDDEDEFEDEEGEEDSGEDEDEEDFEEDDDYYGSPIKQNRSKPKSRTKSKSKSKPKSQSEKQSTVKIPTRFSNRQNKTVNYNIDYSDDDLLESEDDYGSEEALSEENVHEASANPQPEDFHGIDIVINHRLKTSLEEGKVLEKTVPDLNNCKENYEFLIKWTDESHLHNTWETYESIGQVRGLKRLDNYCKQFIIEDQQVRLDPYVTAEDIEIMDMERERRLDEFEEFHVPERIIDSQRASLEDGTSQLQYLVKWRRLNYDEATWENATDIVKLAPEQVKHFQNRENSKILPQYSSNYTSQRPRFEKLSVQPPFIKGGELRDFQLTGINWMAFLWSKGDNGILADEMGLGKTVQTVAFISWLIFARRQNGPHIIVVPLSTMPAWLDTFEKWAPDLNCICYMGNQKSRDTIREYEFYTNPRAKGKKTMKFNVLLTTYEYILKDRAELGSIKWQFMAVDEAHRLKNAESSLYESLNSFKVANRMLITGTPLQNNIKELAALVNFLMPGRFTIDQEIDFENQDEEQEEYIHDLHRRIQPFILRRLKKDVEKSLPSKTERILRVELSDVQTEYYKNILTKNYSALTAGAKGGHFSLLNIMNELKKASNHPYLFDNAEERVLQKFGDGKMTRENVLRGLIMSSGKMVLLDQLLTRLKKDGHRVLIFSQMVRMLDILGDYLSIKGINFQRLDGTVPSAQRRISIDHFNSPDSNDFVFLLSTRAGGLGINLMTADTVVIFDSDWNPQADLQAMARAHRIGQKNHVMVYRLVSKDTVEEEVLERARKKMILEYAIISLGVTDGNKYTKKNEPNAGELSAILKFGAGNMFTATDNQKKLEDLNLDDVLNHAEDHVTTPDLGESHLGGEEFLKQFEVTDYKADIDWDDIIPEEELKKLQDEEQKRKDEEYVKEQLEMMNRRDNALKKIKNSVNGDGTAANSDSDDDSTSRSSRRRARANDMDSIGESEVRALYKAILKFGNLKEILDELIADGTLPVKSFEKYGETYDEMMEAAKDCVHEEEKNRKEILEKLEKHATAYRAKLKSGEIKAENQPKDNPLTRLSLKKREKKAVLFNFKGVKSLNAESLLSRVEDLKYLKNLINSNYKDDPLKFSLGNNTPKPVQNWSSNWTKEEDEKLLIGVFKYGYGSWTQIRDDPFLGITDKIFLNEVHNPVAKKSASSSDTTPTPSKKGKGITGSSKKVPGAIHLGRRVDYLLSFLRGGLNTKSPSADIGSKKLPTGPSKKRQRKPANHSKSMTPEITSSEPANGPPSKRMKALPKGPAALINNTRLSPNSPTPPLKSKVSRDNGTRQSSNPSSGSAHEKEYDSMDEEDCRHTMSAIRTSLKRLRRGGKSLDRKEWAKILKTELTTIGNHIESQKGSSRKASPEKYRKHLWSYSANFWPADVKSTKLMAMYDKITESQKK

Compound | Percent Effect [1] [%] | Percent Effect [2] [%] | Percent Effect [3] [%] | Percent Effect [4] [%] | Percent Effect [5] [%] | Percent Effect [6] [%] | Percent Effect [7] [%] | Percent Effect [8] [%] | Percent Effect [9] [%] | Percent Effect [10] [%] | Percent Effect [11] [%]
O=C(NCc1csc(Br)c1)c1ccncc1 | -2.58 | 19 | 5.52 | 2.28 | 0.103 | 2.8 | 11.3 | 21.8 | -1.04 | 15.2 | -29.5
CC(C)(C)c1cnc(CN2CCC[C@H]2CO)o1 | -1.75 | -5.2 | 4.08 | 12.3 | 5.62 | -0.712 | -1.01 | -3.74 | 7.77 | 9.76 | -5.64
Cc1cccnc1NCCNC(=O)[C@H]1CNC[C@@H](C(=O)N2CCCC2)C1 | -3.94 | 2.74 | -3.43 | 8.93 | 2.38 | 0 | 10.5 | -27.6 | 5.21 | 13.6 | -4.52
O=S(=O)(Nc1cnn(C2CCOCC2)c1)c1c(F)cccc1F | 1.19 | -2.6 | -13.6 | 5.79 | -2.66 | -1.94 | 10.4 | 5.2 | 2.12 | 1.28 | -4.35
O=c1n(CCSCc2ccccc2F)nc2ccccn12 | -4.09 | 7.79 | 0.704 | -1.41 | 7.15 | 4 | 1.7 | 16.8 | 0.952 | 11.8 | -29.5
Cc1noc(C)c1CN1CC2(CCN(C(=O)c3cscn3)CC2)CC1=O | -5.65 | 10.4 | 0.445 | 16.6 | 5.01 | -5.52 | 14.1 | 0.0432 | 6.45 | 11.1 | -2.57
CC1CCN(C(=O)c2ccn(COc3ccc(F)cc3)n2)CC1 | -1.66 | 5.2 | -0.0433 | 10.1 | 2.26 | -5.52 | 25 | -6.17 | 6.45 | 16.1 | -3.54
CCc1noc(C)c1C(=O)N1CCCC1Cn1cc(C)cn1 (stereo unspecified) | -3.44 | 15.8 | 8.82 | -9.39 | -10.4 | 0 | 3.64 | -1.17 | 2.46 | 1.24 | -10.2
CCC(=O)Nc1ccc(C(C)NC(=O)COCCOC)cc1 (stereo unspecified) | 0.243 | 15.8 | -1.87 | -5.07 | 1.46 | -3.55 | 15.1 | 23.5 | 4.25 | 15.6 | -5.61
CN(C)CCOCC1CN(CC2CCOCC2)Cc2nnn(C)c21 (stereo unspecified) | -5.87 | 10.8 | 1.42 | -2.51 | -5.96 | 1.24 | 8.67 | 17 | 5.38 | 11.1 | -4.9
COc1cccc(CN2C[C@@H]3COC[C@]3(COCc3ccncc3)C2)c1 | -5.26 | 8.11 | 5.1 | -1.02 | 6.94 | -4.14 | 14.6 | 5.58 | 2.16 | 10.3 | -0.65
CN(Cc1nc(C2CC2)no1)C1CCCN(c2cccnn2)C1 (stereo unspecified) | -1.65 | -17.7 | 11.7 | 7.67 | 1.6 | 1.14 | -0.573 | -0.447 | 6.4 | 3.8 | 4.91
COCCC(=O)N1C[C@@H]2COC[C@]2(COCc2cccnc2)C1 | -1.17 | 13 | 1.86 | -1.48 | -14.7 | 12.3 | 12 | 17.3 | -1.06 | 8.97 | -8.34
Cc1cc(-c2cnc(N3CCNC(=O)C3)nc2-c2ccc(C)o2)on1 | -8.2 | 21.3 | 3.79 | 11.1 | 1.38 | -6.76 | 11.4 | 29.2 | 5.32 | 11.5 | -16.5
CC1CCc2nc(O)c(C(=O)NCc3cccc(F)c3)cc2C1 (stereo unspecified) | -3.85 | -12 | 11.6 | 0.168 | -3.54 | -5.46 | 4.99 | 9.92 | -1.06 | 0 | -2.98
Cc1cn2c(n1)CCC(NC(=O)c1ccc(CS(C)(=O)=O)cc1)C2 (stereo unspecified) | -7.39 | 13.2 | -4.52 | 4.15 | 7.71 | -3.06 | 4.68 | -9.1 | 5.39 | 12.2 | -9.28
